High-throughput results from PubChem.
In the library only some 12% were active in any assay of this set; here they are far more common.
HP1b binding inh – blocks HP1-beta chromodomain binding to methylated histone tails; 390,000 compounds, 0.56% hits; AlphaScreen HP1-beta / biotin-H3K9me3 peptide binding; Potency, µM (titrated, usually from 114 µM), without a hit: at the top dose activity change, negative = inhibition, actives largely listed as inhibitors; also: nearly all actives have a fitted effect of over 70% in size
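Compound inhibition of the preformed complex between 50 nM HP1-beta and 50 nM biotinylated H3K9me3 peptide was read by AlphaScreen. Buffer was PBS pH 7.4 with 0.01% Tween-20. Incubations ran 30 min at room temperature, with 10 ug/mL donor/acceptor beads.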
G9a inh – G9a (human) methyltransferase inhibition | Q96KQ7 | G9a H3K9 monomethylation, AlphaScreen, 2 h | Potency, µM (titrated, usually from 102 µM), inactives show at the top dose activity, negative = inhibition, usual class: inhibitors | 350,000 compounds, 8.8% hits | AID 504332; also: % is scaled to controls: 0 for no effect and ±100 for the full control effect; nearly all actives have a fitted effect of over 75% in size
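Compounds were preincubated with 20 nM G9a for 15 min, after which biotinylated H3K9 peptide (500 nM) and SAM (20 uM) started a 2 h room-temperature reaction. Monomethylated product was quantified by antibody-based AlphaScreen chemiluminescence.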
JMJD2A Tudor inh – JMJD2A Tudor domain (human) inhibition; AID 504339; 390,000 compounds, 4.4% hits; Potency, µM (top dose mostly 114 µM), without a hit: top-dose activity change, negative = inhibition, hits mostly inhibitors; AlphaScreen JMJD2A-Tudor / H3K4me3 peptide binding; also: % is scaled to controls: 0 for no effect and ±100 for the full control effect; nearly all actives have a fitted effect of over 50% in size
Target sequence (O75164 whole entry, looked up, the tested form may be a part): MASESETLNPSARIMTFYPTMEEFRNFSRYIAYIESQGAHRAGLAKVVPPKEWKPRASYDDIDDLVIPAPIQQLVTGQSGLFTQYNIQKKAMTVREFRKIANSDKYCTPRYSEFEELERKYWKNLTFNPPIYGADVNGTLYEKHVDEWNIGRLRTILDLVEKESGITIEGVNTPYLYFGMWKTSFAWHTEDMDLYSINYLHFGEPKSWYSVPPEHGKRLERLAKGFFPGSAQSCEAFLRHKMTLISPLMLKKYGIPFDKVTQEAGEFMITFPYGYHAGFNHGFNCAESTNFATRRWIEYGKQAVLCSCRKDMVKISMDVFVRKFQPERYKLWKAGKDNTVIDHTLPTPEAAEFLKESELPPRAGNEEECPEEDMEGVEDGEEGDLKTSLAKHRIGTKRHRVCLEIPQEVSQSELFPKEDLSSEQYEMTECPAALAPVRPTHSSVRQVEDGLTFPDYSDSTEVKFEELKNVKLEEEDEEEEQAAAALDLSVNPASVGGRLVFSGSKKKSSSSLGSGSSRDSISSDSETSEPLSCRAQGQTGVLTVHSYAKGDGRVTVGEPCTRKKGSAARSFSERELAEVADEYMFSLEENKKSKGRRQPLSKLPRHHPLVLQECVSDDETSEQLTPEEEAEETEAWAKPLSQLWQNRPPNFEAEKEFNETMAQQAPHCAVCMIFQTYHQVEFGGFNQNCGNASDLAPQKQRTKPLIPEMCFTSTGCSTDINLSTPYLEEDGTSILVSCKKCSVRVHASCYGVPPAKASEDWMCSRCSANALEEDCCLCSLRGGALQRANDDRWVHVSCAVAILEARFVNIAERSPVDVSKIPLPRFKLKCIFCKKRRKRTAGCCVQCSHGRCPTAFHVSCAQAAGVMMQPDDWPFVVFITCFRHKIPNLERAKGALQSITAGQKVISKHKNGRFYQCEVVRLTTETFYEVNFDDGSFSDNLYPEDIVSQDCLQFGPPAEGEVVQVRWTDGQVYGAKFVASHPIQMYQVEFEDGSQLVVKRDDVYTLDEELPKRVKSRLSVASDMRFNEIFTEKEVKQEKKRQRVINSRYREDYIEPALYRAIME
BAZ2B inh – blocks human BAZ2B. AID 504333. 360,000 compounds, 4.4% hits. Q9UIF8. AlphaScreen BAZ2B-H3K14Ac peptide displacement. Potency, µM (highest dose often 114 µM), for the others: at the highest dose activity change, negative = inhibition, usual class: inhibitors; also: % is scaled to controls: 0 for no effect and ±100 for the full control effect; nearly all actives have a fitted effect of over 60% in size
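AlphaScreen displacement of biotin-H3(5-23)K14Ac peptide (50 nM final) from BAZ2B (50 nM final) in PBS pH 7.4, 0.01% Tween-20; complex preformed 30 min RT, then compounds (top 110 uM) 30 min RT, beads 20 min dark.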
Sfp PPTase inh – inhibitors of Bacillus subtilis Sfp phosphopantetheinyl transferase. AID 1490. Potency, µM, inactives show largest response in the series, negative = inhibition, most hits filed as inhibitors. Q9F4F7. 310,000 compounds, 3.5% hits. Biochemical Sfp PPTase activity, qHTS;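 also: the enzyme is Sfp with the accession as filed and its product quenches rhodamine fluorescence; 0% = enzyme reaction without inhibitor and -100% = no enzyme wells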
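Compounds were incubated with enzyme (final 15 nM) for 15 min at room temperature before substrate addition started the reaction. Fluorescence at 525 nm excitation, 598 nm emission was recorded immediately and after 30 minutes.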
* marks the source's active call; other numbers are inactive results; ? = inconclusive; nt = not tested or not shown; [ ] = dose if it differs, or a comment. Calls follow the shape of the dose curve; as a rule, active = well fitted curve in the direction sought with a large enough effect; inconclusive = small, poorly fitted or top-dose-only effect, or another doubt; inactive = no such curve, though single readings can be large; an effect the other way counts as inactive or inconclusive. Potency is read from the fitted curve at half-maximal effect.

SMILES | HP1b binding inh | G9a inh | JMJD2A Tudor inh | BAZ2B inh | Sfp PPTase inh
Cn1cnc(Sc2ncnc3nc[nH]c23)c1[N+](=O)[O-] | ? | nt | 6.31µM* | ? | 39.8µM*
CCc1cccc(C)c1Nc1c(-c2ccc(SC)cc2)nc2sccn12 | ? | 14.1µM* | ? | 22.4µM* | nt
O=c1oc2cc(OCc3nn[nH]n3)ccc2c2c1CCCC2 | 13.3% | 28.2%[59 µM] | -31.5% | 1.5% | 13.7%
COc1ccc(S(=O)(=O)Nc2cc(OC)cc3cccnc23)cc1 | nt | nt | -19.3% | nt | -0.4%
N#Cc1ccc(OCC(=O)Nc2cc(S(=O)(=O)N3CCOCC3)ccc2N2CCOCC2)cc1 | 16.4% | 70.8µM* | 0.4% | -7.1% | 14.3%
CC1=C(C#N)c2nc(N)c(C#N)c(C)c2/C1=C\c1ccc(-c2ccccc2C(=O)O)o1 | 44.7µM* | 7.94µM* | 35.5µM* | 12.6µM* | ?
CCn1c(C)nc2cc(C(=O)NNC(=S)NC(=O)c3ccccc3)ccc21 | 31.3% | 17.8µM* | -22.3% | -1.2% | 18.2%
Cc1ccc(-c2cc(C(=O)OCC(=O)N(C)C3CCS(=O)(=O)C3)c3ccccc3n2)o1 (configuration not stated) | -4.1% | 3.98µM* | 79.4µM* | -19.4% | 20µM*
COCCNC(=O)c1cc2nc(-c3ccccc3)cc(C)n2n1 | 15.7% | 1.2% | -10.0% | 0.2% | 13.0%
O=C(O)CC(C(=O)OCC1CCCO1)N1CCOCC1 (configuration not stated) | 0.1% | -47.2% | -14.6% | -21.0% | 10.2%
Cc1ccc(NC(=O)CNCc2ccccc2)cc1Br | ? | 7.94µM* | 0.794µM* | 50.1µM* | ?
COc1ccc(CNC(=O)COC(=O)CCCOc2ccc(Cl)cc2Cl)cc1 | 42.0% | 0.4% | 18.8% | -2.3% | 1.5%
Nc1ncnc2[nH]c(=S)[nH]c12 | ? | nt | 3.55µM* | nt | nt
O=C(Nc1ccc(CN2CCOCC2)cc1)c1ccc(-c2cccc(Cl)c2)o1 | -13.5% | 17.8µM* | -34.1% | ? | -25.7%
CCCCCC(=O)NC(=S)NC1C2CC3CC(C2)CC1C3 (configuration not stated) | 55.9% | 44.7µM* | 0.0% | -4.1% | -20.9%
CCOc1ccc(CNCc2c(C(=O)O)n(Cc3ccccc3C)c3cc(OC)ccc23)cc1OC | 24.6% | -24.2%[59 µM] | -9.9% | -15.9% | nt
Cc1cc(F)cc(C)c1Cn1cnc2c(cnn2C(C)(C)C)c1=O | 109.9% | nt | -1.4% | nt | nt
O=C(COC(=O)Cc1ccc(Br)cc1)NC1CCCC1 | 41.7% | nt | 4.2% | nt | nt
COc1ccc(C2NC(=O)NC(C)=C2[N+](=O)[O-])cc1OC (configuration not stated) | 35.1% | 22.8%[59 µM] | 4.3% | 0.5% | 9.6%
Cn1c(=S)c2[nH]c(SCCC(C)(C)C)nc2n(C)c1=O | 0.5% | nt | 22.4µM* | nt | nt
CSc1ccccc1NC(=O)c1ccc([N+](=O)[O-])cc1 | ? | 31.6µM* | -32.9% | ? | 56.2µM*
O=C(O)c1cccnc1SCc1cccc(Cl)c1 | 13.2% | 4.8% | -6.9% | -2.8% | 15.8%
COc1ccc(-n2c(Cc3cccn3C)nnc2SCC(=O)Nc2ccccc2OC)cc1 | 18.4% | 44.7µM* | -33.8% | ? | 8.7%
CN1CCN(c2ncncc2-c2cccnc2)CC1 | nt | -14.9%[0.501 µM] | nt | nt | -4.6%
CCn1c(Nc2ccccc2Cl)nc2ccccc21 | -8.9% | -25.7% | 44.7µM* | -13.8% | 13.3%
SMILES | HP1b binding inh | G9a inh | JMJD2A Tudor inh | BAZ2B inh | Sfp PPTase inh
CCOCCCn1c(=S)[nH]c2cc(C(=O)NCCOC)ccc2c1=O | 42.6% | ? | 39.8µM* | ? | 79.4µM*
CN1CCN(/N=C/c2nc(-c3cccc([N+](=O)[O-])c3)n3ccccc23)CC1 | -10.8% | ? | ? | ? | 79.4µM*
CCC1(c2ccc(Cl)cc2)NC(=S)N(c2ccc(C)c(C)c2)N1 (configuration not stated) | 15.3% | 17.8µM* | -26.4% | -25.7% | -10.4%
Cc1cccc(C2=NN(c3ccccc3)[C@H](CO)[C@H]2C)c1 | nt | -36.1% | nt | nt | -28.9%
Cc1[nH]c2ccccc2c1/C=N/Nc1nncn1N | 17.4% | 35.5µM* | -28.9% | 50.1µM* | 8.91µM*
Fc1ccc(-[n+]2nc(Nc3ccccc3)sc2-c2ccc(OCc3ccccc3)cc2)cc1 | 12.3% | nt | 89.1µM* | ? | -18.7%
COCCNC(=S)NNc1cccc(C(=O)O)c1 | ? | 10µM* | 10µM* | nt | 7.08µM*
CCC(C)CCCCCCCCCCC(=O)O (configuration not stated) | 57.7% | nt | 50.1µM* | nt | nt
COC(=O)C1=C(C(=O)OC)[C@@H]2N(C)c3ccccc3[C@@]23C[C@@H](C(=O)OC)N(S(=O)(=O)c2ccc(C)cc2)C3=N1 | nt | nt | nt | nt | 15.7%
C/C(=N\NC(=O)c1cc(C)oc1C)c1ccc2ccccc2c1 | 22.1% | 8.3% | -7.9% | -0.8% | -7.7%
CN(Cc1ccccc1F)C(=O)CN1C(=O)NC2(CCc3ccccc32)C1=O (configuration not stated) | 14.3% | ? | -9.7% | -2.5% | nt
O=C(CCc1ccccc1)NCc1ccc2c(c1)CCN2C(=O)c1ccc(Cl)cc1 | 24.7% | 7.4%[59 µM] | 3.7% | -0.6% | nt
CC(=O)C1=C(C)N(Cc2ccco2)C(=O)N[C@@H]1c1ccccc1 | nt | nt | nt | nt | -2.0%
COc1ccccc1/C=C/c1nc(C#N)c(N2CCCCC2)o1 | -4.7% | ? | -6.0% | ? | nt
Cc1ccc(CNc2ncnc3[nH]ncc23)o1 | 7.5% | nt | -9.2% | nt | nt
CCOc1cc(/C=C2\CCCC(C(=O)C(F)(F)F)=C2O)ccc1O | 14.9% | 20µM* | -32.9% | -33.2% | -16.6%
Cn1cc(C(=O)N/N=C/c2c(O)ccc3ccccc23)ccc1=O | 38.7% | ? | -29.0% | ? | 11.5%
O=C1CCCN1CCCNCC(O)c1ccccc1 (configuration not stated) | ? | -1.8% | 1µM* | ? | -21.7%
CCN(CCCNC(=O)CCCn1c(=O)[nH]c2ccccc2c1=O)c1cccc(C)c1 | -12.0% | 12.6µM* | -28.2%[57.1 µM] | ? | -7.4%
CCCn1c(=O)c2ccccc2n2c(SCCOc3ccc(C)cc3)nnc12 | 44.7% | ? | 28.2µM* | 6.7% | ?
C/C(=N\Nc1nc2c(s1)CCCC2)c1ccc(Cl)cc1 | -23.4% | ? | ? | 44.7µM* | 50.1µM*
COc1ccc(S(=O)(=O)N2CCC(C(=O)NCC3CCCCC3)CC2)cc1 | 26.3% | 3.2% | 9.0% | 0.2% | 5.1%
COc1ccc(NC(=O)c2cn(-c3ccccc3)nc2-c2cc3ccccc3o2)cc1 | 35.0% | -0.3%[12.7 µM] | 10.6% | -18.7% | 21.6%
CC(C)(C)N1C(=O)c2ccc(C(=O)O)cc2C1=O | 27.4% | 55.5%[59 µM] | -5.2% | 0.9% | 16.8%
CNC(=S)NNC(=O)c1cn(C)nc1C | 54.3% | 39.8µM* | -10.5% | -7.8% | 79.4µM*
COc1cccc(NC(=O)CCc2c(C)nc3c4cccnc4nn3c2C)c1 | 48.7% | 14.5%[59 µM] | -17.5% | -3.1% | nt
